# Results from PubChem BioAssay (NCI).
# This is part of a sample that, as a whole, favours compounds with a hit. Of some 83,000 tested, about 20% had one in any assay.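 Values shown are percent growth following 48 h exposure of cells in 96-well plates to a single concentration of compound; below 10 was considered active.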 Activity calls are given as the source filed them.
# System: HL-60(TB) leukemia
# Assay: NCI-60 one-dose screen, 48 h (100 = growth as untreated, 0 = no growth, -100 = all killed)
# Conditions: 10 µM unless noted
row,Compound,growth
1,CCOC(=O)C(O)C(O)C(=O)OCC (configuration not stated),102% (inactive)
2,C=C(C)[C@@H]1CC[C@]2(C(=O)N3CCN(C)CC3)CC[C@]3(C)[C@H](CC[C@@H]4[C@@]5(C)CC[C@H](OCCC#N)C(C)(C)[C@@H]5CC[C@]43C)[C@@H]12,73.8% (inactive)
3,COC(=O)CCCCCN=Cc1c(O)c(O)c(C(C)C)c2cc(C)c(-c3c(C)cc4c(C(C)C)c(O)c(O)c(C=NCCCCCC(=O)OC)c4c3O)c(O)c12,15.4% (inactive)
4,COc1ccc2nc3ccccc3c(NCc3ccc(F)cc3)c2c1,-34.6% (active)
5,CC(C)CCCCCOC(=O)c1ccccc1SSc1ccccc1C(=O)OCCCCCC(C)C,82.2% (inactive)
6,CN1CCN(c2ccc3nc(-c4ccc5nc(-c6ccc(C(F)(F)F)cc6)[nH]c5c4)[nH]c3c2)CC1,23.9% (inactive)
7,O=C(/C=C/c1cccc(Cl)c1Cl)Nc1ncc(Cc2ccccc2Cl)s1,-3.06% (active)
8,CC(C)NC(=O)OCc1c(COC(=O)NC(C)C)c(-c2ccc(Cl)cc2)n2c1CCC2,43.9% (inactive)
9,C/C(=N\Nc1cc(C)nc2ccc(Br)cc12)c1ccc([N+](=O)[O-])cc1,-37.4% (active)
10,c1cc2nc(-c3cn[nH]c3)c3c(c2cc1-c1cn[nH]c1)C1CCC3C1 (configuration not stated),84.3% (inactive)
11,CCOC(=O)CCC(NC(=O)c1ccc(N)cc1)C(=O)OCC (configuration not stated),102% (inactive)
12,CCOC(=O)C#Cc1c(CC(=O)OCC)nnn1[C@H]1O[C@@H](CO)[C@@H]2OC(C)(C)O[C@@H]21,38% (inactive)
13,Nc1ccc(N=Nc2ccccc2)cc1[N+](=O)[O-],97.1% (inactive)
14,Nc1ncnc2c1c(-c1ccc(Oc3ccccc3)cc1)nn2CC1SSCC1O (configuration not stated),-25.9% (active)
15,CCCCCCCCCCCCCCCCOc1ccc(S(=O)(=O)N(C)C)cc1[N+](=O)[O-],110% (inactive)
16,CCOc1ccc(/C=C(\C#N)c2cc3ccccc3[nH]2)cc1,43.7% (inactive)
17,Nc1nc(N(Cc2ccccc2)c2ccccc2)c2cn[nH]c2n1,32.8% (inactive)
18,COc1ccc(Sc2[nH]c(C(C)=O)c3ccccc23)cc1,23.3% (inactive)
19,COc1ccc(-c2nc3sccn3c2-c2ccnc(S(C)(=O)=O)n2)cc1,55.4% (inactive)

row,Compound,growth
1,Cc1ccc(N=Nc2ccccc2)cc1,85.8% (inactive)
2,COc1ccc(/C=N/NC(=O)c2ccc(-n3cc(-c4ccccc4)nn3)cc2)cc1OC,94.2% (inactive)
3,CN(Cc1ccccc1)c1nc(Cl)c(C2CC(c3ccc4c(c3)OCO4)=NN2c2cc(Cl)cc(Cl)c2)s1 (configuration not stated),105% (inactive)
4,CS(=O)(=O)c1ccc(/C=C\C(=O)O)cc1,122% (inactive)
5,COc1ccc2nc(Cl)c(/C=C/C(=O)c3ccc(NC(=O)CSc4nnc(-c5ccc(Cl)c(Cl)c5)n4-c4ccccc4)cc3)cc2c1,73.1% (inactive)
6,COc1ccc(NC(=O)COc2ccccc2)c(C(N)=O)c1,-7.37% (active)
7,COc1cc2nccc(Oc3ccc(NC(=O)C4(C(=O)Nc5ccc(F)cc5)CC4)cc3)c2cc1OC(=O)c1ccc(N)cc1,-43.9% (active)
8,CC/C=C\C[C@@H]1C/C=C2/C(=O)C=C[C@H]2C/C=C\CCCC(=O)O1,-26% (active)
9,Cc1cccc2c(=O)c3c(sc12)c(NCCCNCCO)nc1ccccc13,14.6% (inactive)
10,N#Cc1ccccc1-c1ccc(Cn2c(-c3cscn3)nc3c(Cl)cccc32)cc1,85.8% (inactive)
11,O=C(N/N=C/c1ccncc1)c1ccc(C(F)(F)F)nc1Nc1cccc(C(F)(F)F)c1,-16.7% (active)
12,c1ccc(-c2ccc(-c3nc4ccccc4[nH]3)cc2)cc1,66.7% (inactive)
13,COc1ccc(-c2ccc(NC(=O)Nc3ccc(Cl)c(C(F)(F)F)c3)c(C)n2)cc1,32.3% (inactive)
14,O=S(=O)(NCCNc1nccc(-c2c(-c3ccc(O)cc3)nc3sccn23)n1)c1cccc2ccccc12,90.3% (inactive)
15,Cc1cscc(C)c1=S,111% (inactive)
16,O=S(=O)(NCCNc1cc(-c2c(-c3cccc(O)c3)nc3sccn23)ccn1)c1ccc(Br)cc1,77.6% (inactive)
17,C=C(C)[C@@H]1CC[C@]2(C(=O)NC3CCCCC3)CC[C@]3(C)[C@H](CC[C@@H]4[C@@]5(C)CCCNC(C)(C)[C@@H]5CC[C@]43C)[C@@H]12,23.7% (inactive)
18,CCc1c(Cl)nc(N)nc1Nc1ccc(C)c(C)c1,88.1% (inactive)
